Hits are enriched below; roughly 6.9% of the tested compounds scored in any of these assays.
L3MBTL1 block – blocks human L3MBTL1; Q9Y468; AlphaScreen L3MBTL1–H3K9me1 peptide binding; Potency, µM (top dose mostly 57.1 µM), inactives show at the top dose activity, negative = inhibition, usual class: inhibitors; actives 0.66% (n = 230,000); also: % is scaled to controls: 0 for no effect and ±100 for the full control effect; nearly all actives have a fitted effect of over 60% in size
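First, the protein-peptide complex forms for 30 min at room temperature (L3MBTL1 50 nM, biotinylated H3K9me1 peptide 75 nM). Next, compounds are pin-transferred and incubated 30 min. Finally, AlphaScreen beads are added and read after 30 min.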
JMJD2A Tudor inh – blocks the human JMJD2A Tudor domain | AlphaScreen JMJD2A-Tudor / H3K4me3 peptide binding | Potency, µM (doses to about 114 µM), without a hit: at the top dose activity change, negative = inhibition, most hits filed as inhibitors | actives 4.4% (n = 390,000); also: % is scaled to controls: 0 for no effect and ±100 for the full control effect; nearly all actives have a fitted effect of over 50% in size
VDR inhibitor – vitamin D3 receptor (human) inhibition. VDR-SRC2-3 peptide fluorescence polarization, 2 h. actives 0.93% (n = 400,000). AID 504847. Potency, µM, for inactives: max response, negative = inhibition, usual class: inhibitors; also: % is scaled to controls: 0 for no effect and ±100 for the full control effect
Target sequence (P11473 whole entry, looked up): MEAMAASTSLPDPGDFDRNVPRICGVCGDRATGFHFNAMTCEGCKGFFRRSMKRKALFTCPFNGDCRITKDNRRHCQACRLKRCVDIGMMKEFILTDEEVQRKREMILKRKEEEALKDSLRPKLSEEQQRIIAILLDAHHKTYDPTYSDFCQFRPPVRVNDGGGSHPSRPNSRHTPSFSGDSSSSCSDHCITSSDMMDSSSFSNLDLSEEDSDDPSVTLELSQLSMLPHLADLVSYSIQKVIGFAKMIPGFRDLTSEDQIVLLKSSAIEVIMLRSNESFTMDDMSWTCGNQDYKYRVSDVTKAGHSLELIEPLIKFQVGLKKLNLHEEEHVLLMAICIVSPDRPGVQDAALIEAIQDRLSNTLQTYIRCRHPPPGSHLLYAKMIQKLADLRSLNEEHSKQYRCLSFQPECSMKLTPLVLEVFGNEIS
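Signal is fluorescence polarization, reporting how far test compounds block the interaction of VDR with the SRC2-3 coregulator peptide after a 2 h room-temperature incubation.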
PLK1 PBD inh – PLK1 (human) polo-box domain binding inhibition; P53350; Potency, µM, without a hit: max response, negative = inhibition, actives largely listed as inhibitors; Plk1 PBD binding of FITC phosphopeptide, fluorescence polarization; actives 2.8% (n = 360,000); also: series mostly up to about 57 µM; % is scaled to controls: 0 for no effect and ±100 for the full control effect; nearly all actives have a fitted effect of over 65% in size
BAZ2B block – blocks human BAZ2B; Q9UIF8; AlphaScreen BAZ2B-H3K14Ac peptide displacement; Potency, µM (series often up to 114 µM), for the others: top-dose activity change, negative = inhibition, usual class: inhibitors; actives 4.4% (n = 360,000); AID 504333; also: % is scaled to controls: 0 for no effect and ±100 for the full control effect; nearly all actives have a fitted effect of over 60% in size
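AlphaScreen displacement of biotin-H3(5-23)K14Ac peptide (50 nM final) from BAZ2B (50 nM final) in PBS pH 7.4, 0.01% Tween-20; complex preformed 30 min RT, then compounds (top 110 uM) 30 min RT, beads 20 min dark.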
HP1b binding inh – HP1-beta chromodomain-methylated histone interaction inhibition; P83916; AlphaScreen HP1-beta / biotin-H3K9me3 peptide binding; Potency, µM (titrated, usually from 114 µM), for the others: top-dose activity change, negative = inhibition, hits mostly inhibitors; actives 0.56% (n = 390,000); AID 540317; also: nearly all actives have a fitted effect of over 70% in size
Target sequence (P83916 whole entry, looked up): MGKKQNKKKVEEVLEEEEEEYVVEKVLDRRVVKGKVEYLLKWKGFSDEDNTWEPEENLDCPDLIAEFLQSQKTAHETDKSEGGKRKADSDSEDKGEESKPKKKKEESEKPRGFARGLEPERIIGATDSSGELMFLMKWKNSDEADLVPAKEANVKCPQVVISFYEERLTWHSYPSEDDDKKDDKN
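AlphaScreen: HP1-beta (50 nM) preformed 30 min with biotin-H3(1-18)K9me3 peptide (50 nM) in PBS pH 7.4, 0.01% Tween-20. Compound added for 30 min at RT, then streptavidin donor/nickel chelate acceptor beads (10 ug/mL) for 30 min.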
Numbers without * were called inactive; [ ] = remark or other dose. Calls follow the shape of the dose curve; as a rule, active = well fitted curve in the direction sought with a large enough effect; inconclusive = small, poorly fitted or top-dose-only effect, or another doubt; inactive = no such curve, though single readings can be large; an effect the other way counts as inactive or inconclusive. Potency is read from the fitted curve at half-maximal effect.

`CSCC[C@H](NC(=O)c1cccs1)c1nnc2ccccn12` gave JMJD2A Tudor inh 16.7%, VDR inhibitor -1.5%, PLK1 PBD inh 4.6%, BAZ2B block -18.2% and HP1b binding inh 46.3%.
`O=C1CC(SC(=S)C2CCCC2=O)C(=O)N1` (centres undefined) gave PLK1 PBD inh 13.4µM*.
Screening COc1ccc(C(C)(NC(C)=O)c2nc(-c3cccc(F)c3)cs2)cc1 (centres undefined) returned PLK1 PBD inh -1.1%.
Cc1ccc(-c2nc(CCN3C(=O)c4ccccc4C3=O)cs2)cc1 was read as L3MBTL1 block 10.3%, JMJD2A Tudor inh 17.8%, VDR inhibitor -0.9%, PLK1 PBD inh -8.1%, BAZ2B block 30.4% and HP1b binding inh 97.2%.
`O=C(Nc1ccccc1)/C(=C\c1ccc2c(c1)OCO2)NC(=O)c1ccco1` gave L3MBTL1 block 1.5%, JMJD2A Tudor inh -32.6%, VDR inhibitor -28.8%, PLK1 PBD inh 23.8µM*, BAZ2B block 4.7% and HP1b binding inh -9.2%.
Screening CC(C)N(C(=S)NCc1ccccc1)c1ccccc1 returned L3MBTL1 block 4.4%, JMJD2A Tudor inh -6.0%[57.1 µM], VDR inhibitor -4.1%, PLK1 PBD inh -11.8%, BAZ2B block 2.2% and HP1b binding inh 59.5%.
For COc1ccc(S(=O)(=O)N2CCN(Cc3cccc(OC)c3)CC2)cc1 the results were L3MBTL1 block -2.7%, JMJD2A Tudor inh -3.7%, VDR inhibitor -3.5%, PLK1 PBD inh -11.7%, BAZ2B block 5.5% and HP1b binding inh 45.0%.
O=C(Nc1ccccc1C(=O)O)c1ccc(Br)o1 was read as L3MBTL1 block 1.6%, JMJD2A Tudor inh -13.7%, VDR inhibitor 1.2%, PLK1 PBD inh 1.0%, BAZ2B block -2.2% and HP1b binding inh 21.1%.
For CC1=CC(C#N)(C#N)C(C#N)(C#N)C(c2ccccc2)N1 (centres undefined) the results were L3MBTL1 block inconclusive and BAZ2B block 35.5µM*.
Screening Cc1[nH]nc2c1C(=O)CCC2 returned L3MBTL1 block 7.6%, JMJD2A Tudor inh -19.2%[11.4 µM], VDR inhibitor -4.5%, PLK1 PBD inh 7.52µM*, BAZ2B block 10.3% and HP1b binding inh -0.8%.
CCC(C)C(=O)Nc1nc(C)c(-c2csc(Nc3ccc(Cl)cc3)n2)s1 (centres undefined) was read as L3MBTL1 block -3.8%, JMJD2A Tudor inh inconclusive, VDR inhibitor 3.1%, PLK1 PBD inh -14.4%, BAZ2B block inconclusive and HP1b binding inh -22.5%.
Screening COCCn1c(SCC(=O)NCC2CCCO2)nc2c(c1=O)SCC2 (centres undefined) returned JMJD2A Tudor inh 89.1µM*, VDR inhibitor -13.2%, PLK1 PBD inh -5.1%, BAZ2B block -19.3% and HP1b binding inh 26.8%.
For CCC(=O)OC1(C)C(=O)C=C2C=C(CCCNC(=O)OC(C)(C)C)OC=C2C1=O (centres undefined) the results were VDR inhibitor 2.5%.
`COC(=O)c1ccc2c(=O)n(CCCN3CCOCC3)c(=S)[nH]c2c1` gave L3MBTL1 block 3.9%, JMJD2A Tudor inh -33.7%, VDR inhibitor -5.8%, PLK1 PBD inh 2.0%, BAZ2B block -3.0% and HP1b binding inh 20.9%.
For Cc1ccccc1-c1nc2c3ccccc3nc(=S)n2[nH]1 the results were JMJD2A Tudor inh -16.4%, VDR inhibitor 12.5%, PLK1 PBD inh -0.7%, BAZ2B block inconclusive and HP1b binding inh 42.8%.
For CCOc1ccc(-c2nnc(SCC(=O)NCc3ccc(Cl)cc3)o2)cc1 the results were JMJD2A Tudor inh -10.6%, VDR inhibitor -1.1%, BAZ2B block inconclusive and HP1b binding inh 34.5%.
`O=c1c(-c2ccc(Cl)cc2)[n+]([O-])c2ccccc2n1O` gave L3MBTL1 block -4.4%, JMJD2A Tudor inh 25.1µM*, VDR inhibitor 7.2%, PLK1 PBD inh -8.4%, BAZ2B block inconclusive and HP1b binding inh -8.3%.
Screening Cc1ccc(C(C)C)cc1OCC(=O)NCCCn1ccnc1 returned L3MBTL1 block -3.2%, JMJD2A Tudor inh -22.8%, VDR inhibitor 21.8%, PLK1 PBD inh -5.6% and HP1b binding inh 38.9%.
`O=C(Cc1nnc(-c2cc3ccccc3[nH]2)s1)Nc1cc(C(F)(F)F)ccc1Cl` gave JMJD2A Tudor inh -14.4%.
`N#Cc1ccc(-c2cccs2)nc1SCc1ccc(Cl)cc1Cl` gave JMJD2A Tudor inh 70.1%, VDR inhibitor -3.5%, BAZ2B block 31.5% and HP1b binding inh 105.3%.
`CSc1ccc(-c2nc3cc(C)ccn3c2Nc2ccc(C)cc2)cc1` gave JMJD2A Tudor inh -16.4%, VDR inhibitor -4.2%, BAZ2B block -9.8% and HP1b binding inh -7.3%.
For COC(=O)c1[nH]c(C)c(/C(O)=C2\C(=O)C(=O)N(CCCN3CCOCC3)C2c2ccccn2)c1C (centres undefined) the results were L3MBTL1 block -20.2%, JMJD2A Tudor inh inconclusive, VDR inhibitor 7.8%, PLK1 PBD inh -16.0%, BAZ2B block 50.1µM* and HP1b binding inh 35.7%.
Screening O=C(O)c1ccc(Nc2nc(-c3ccccc3)nc3ccccc23)cc1 returned JMJD2A Tudor inh 39.8µM*, VDR inhibitor 79.4µM*, PLK1 PBD inh 18.9µM*, BAZ2B block 4.6% and HP1b binding inh 31.3%.
Screening COCCCNCCCCOc1ccc(OCc2ccccc2)cc1 returned L3MBTL1 block -13.9%, JMJD2A Tudor inh 20µM*, VDR inhibitor -13.7%, PLK1 PBD inh -14.5%, BAZ2B block 44.7µM* and HP1b binding inh inconclusive.
Clc1ccc(OCCN2CCCCC2)c(Cl)c1 was read as JMJD2A Tudor inh 5.62µM*, VDR inhibitor 16.4%, PLK1 PBD inh -9.5%, BAZ2B block 50.1µM* and HP1b binding inh 44.7µM*.
For O=C(Nc1ncc(Cc2ccc(F)cc2)s1)c1ccc2c(c1)CC(c1ccccc1)OC2=O (centres undefined) the results were JMJD2A Tudor inh 2.8%, VDR inhibitor 10.9%, BAZ2B block -0.7% and HP1b binding inh 37.4%.
For CCCN(c1ccccc1F)S(=O)(=O)c1cc(-c2cc(C)no2)ccc1C the results were JMJD2A Tudor inh 24.7%, VDR inhibitor 1.4%, BAZ2B block 12.7% and HP1b binding inh 62.4%.
CCC(CO)Nc1ncnc2c1cnn2-c1ccc(C)cc1 (centres undefined) was read as JMJD2A Tudor inh -15.0%, VDR inhibitor 0.4%, BAZ2B block 10.0% and HP1b binding inh 3.2%.
CCOC(=O)C1CCN(Cc2ccc(N(C)C)cc2)CC1 was read as JMJD2A Tudor inh 3.55µM*, VDR inhibitor 5.8%, PLK1 PBD inh -5.0%, BAZ2B block 44.7µM* and HP1b binding inh inconclusive.
